This passage reports composite z-score, composite Z-score and z-score results from PubChem BioAssay.

Active and inactive are the calls of the source.

In one assay the target is Albumin (Bos taurus) (UniProt P02769). In words: compounds binding labelled BSA control protein – biochemical, small-molecule microarray, Alexa647 label, 635/667 nm fluorescence, artefact control for SMM control protein annotation, profiling panel (AID 1118).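 Further: score merges 667 nm emission intensity and signal-to-noise per printed compound spot.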 Particulars: BSA-A647 binding, fluorescence 635 nm, higher = more signal.
The nature of assay [1]: probe aXIP binding to arrayed compounds – biochemical, NeuroSMM set, 635/667 nm fluorescence, primary screen (AID 1119).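 Further: probe is the protein aXip251-270 applied at 1 µg/mL to compound-printed slides; binding of probe to printed compounds measured as 667 nm fluorescence plus signal to noise.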 Particulars: small-molecule microarray, higher = more signal, called active from +8 up or from −8 down.
The nature of assay [2]: probe aNOTCH3 binding on compound microarray – biochemical, small-molecule microarray, 635/667 nm fluorescence, primary screen (AID 1120).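 Further: probe is a biotin-tagged antibody raised against NOTCH3 rather than NOTCH3 protein; score merges spot fluorescence near 667 nm with spot signal to noise.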 As to conditions: higher = more signal.
Assay [3] is described as follows: probe aNOTCH2 binding on compound microarray – biochemical, small-molecule microarray, 635/667 nm fluorescence, primary screen (AID 1121).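 Further: score merges feature fluorescence read at 667 nm with its signal to noise.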 As to conditions: higher = more signal.
Assay [4] has as its target Carbonic anhydrase 2 (Homo sapiens) (UniProt P00918). Briefly: compounds binding carbonic anhydrase 2 – biochemical, small-molecule microarray, Alexa647-labelled CAII, profiling panel (AID 1122). As to conditions: CAII-A647 binding fluorescence, higher = more signal.
Assay [5] in a line: COS7 lysate on small-molecule microarray, probe aHis, 635 nm (AID 1123).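 Further: z-score combines 667nm fluorescence intensity with signal-to-noise per printed compound spot.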 Particulars: COS7 cell lysate, fluorescence, higher = more signal.
Assay [6] can be described thus: probe aLAP1 signal on lysate-treated microarray – cell lysate, small-molecule microarray, COS7 lysate, primary screen (AID 1124).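 Further: lysate comes from COS7 cells expressing LAP1 and is applied at 0.3 µg/mL; score merges spot fluorescence near 667 nm with signal-to-noise over triplicate slides.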 Particulars: probe aLAP1, fluorescence, higher = more signal.
The test system of the next assay is Sam68 (KHDRBS1). In words: compounds binding KHDRBS1 protein – biochemical, small-molecule microarray, 635 nm fluorescence, primary screen (AID 1125).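 Further: score merges 667 nm channel intensity with signal to noise over triplicate slides.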 Particulars: higher = more signal.
The subject of assay [7] is Chordin-like protein 2 (CHRDL2). In words: compounds binding chordin-like 2 – biochemical, small-molecule microarray, 635 nm fluorescence, primary screen (AID 1126).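 Further: printed compound slides probed with Chrdl2 protein at 4 µg/mL for 1 h at 4 C; score merges 667 nm emission intensity with signal to noise over three replicate slides.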 Particulars: fluorescence 635 nm, higher = more signal.
Assay [8] deals with Concanavalin-A (Canavalia ensiformis) (UniProt P02866). Briefly: compounds binding concanavalin A lectin – biochemical, small-molecule microarray, Alexa647 label, 635 nm, artefact control for SMM control protein annotation, primary screen (AID 1127).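 Further: z combines 667 nm emission intensity with signal-to-noise across three replicate slides.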 As to conditions: ConA-A647 binding fluorescence, higher = more signal.
The nature of assay [9]: compounds binding Alexa647 anti-His antibody – biochemical, small-molecule microarray, 635 nm fluorescence, artefact control for SMM control protein annotation, primary screen (AID 1128).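 Further: score merges feature fluorescence with signal-to-noise for each printed compound spot.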 Particulars: higher = more signal.
For assay [10], the system named is Human papillomavirus type 1a E7 protein (residues 1-88). Briefly: HPV1a E7 small-molecule binders, primary screen, biochemical, small-molecule microarray, residues 1-88, 635 nm (AID 1129). Particulars: small-molecule microarray binding, fluorescence 635 nm; higher = more signal.
The target in assay [11] is Focal adhesion kinase 1 (Homo sapiens) (UniProt Q05397). In words: PTK2 protein binding on printed compound slides – biochemical, small-molecule microarray, 635/667 nm fluorescence, BSA, DTT, primary screen (AID 1130).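 Further: composite of spot emission at 667 nm and signal to noise over triplicate slides.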 As to conditions: 635 nm fluorescence, higher = more signal.
The test system of assay [12] is Fibrinogen (Alexa647-labelled). Briefly: Alexa647-fibrinogen binding to printed small molecules – biochemical, small-molecule microarray, 635/667 nm fluorescence, artefact control for SMM control-protein annotation, profiling panel (AID 1131).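 Further: z-score merges 667 nm fluorescence with per-spot signal-to-noise over triplicate slides.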 As to conditions: fibrinogen-A647 binding fluorescence, higher = more signal.
Assay [13] addresses Follistatin (Homo sapiens) (UniProt P19883). Briefly: FST protein binding to printed compounds – biochemical, small-molecule microarray, 635/667 nm fluorescence, primary screen (AID 1132). Particulars: 635 nm fluorescence, higher = more signal.
The target of assay [14] is Fibroblast growth factor 2 (Homo sapiens) (UniProt P09038). In words: basic fibroblast growth factor binding to printed compounds – biochemical, small-molecule microarray, 635/667 nm fluorescence, primary screen (AID 1133). As to conditions: FGF2, fluorescence 635/667, higher = more signal.
The nature of assay [15]: JC-1 mitochondrial potential readout, lung cancer cells – cell-based, A549, JC-1 fluorescence, basal, 24 h, 100 nL, profiling panel (AID 1138).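 Further: A549 lung adenocarcinoma cells under basal conditions with no added stimulus; test concentration not given here.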 As to conditions: higher = more signal.
Another assay concerns Lefty1. Briefly: Lefty1 protein binding to printed compounds – biochemical, small-molecule microarray, 635/667 nm fluorescence, primary screen (AID 1139). Particulars: fluorescence 635/667, higher = more signal.
Assay [16] has as its system wheat germ agglutinin (Triticum aestivum), Alexa647-labelled. In words: Alexa647-WGA lectin binding to printed small molecules – biochemical, small-molecule microarray, 635/667 nm fluorescence, artefact control for SMM control-protein annotation, profiling panel (AID 1140).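 Further: score merges 667 nm feature emission with signal to noise over triplicate slides.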 Particulars: WGA-A647 binding, 635 nm fluorescence, higher = more signal.
Assay [17] has as its target Luciferin 4-monooxygenase (Photinus pyralis) (UniProt P08659). Briefly: inhibition of purified Photinus pyralis luciferase – biochemical, luminescence, purified enzyme, 2006 set, primary screen (AID 1141).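 Further: cell-free assay with purified firefly luciferase at 100 ng per well in PBS; test concentration not given here.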 Particulars: purified firefly luciferase, SteadyGlo luminescence, 30 min; higher = more signal, called active from +8 up or from −8 down.

Sequence of Focal adhesion kinase 1 (Homo sapiens) (Q05397 whole entry, looked up): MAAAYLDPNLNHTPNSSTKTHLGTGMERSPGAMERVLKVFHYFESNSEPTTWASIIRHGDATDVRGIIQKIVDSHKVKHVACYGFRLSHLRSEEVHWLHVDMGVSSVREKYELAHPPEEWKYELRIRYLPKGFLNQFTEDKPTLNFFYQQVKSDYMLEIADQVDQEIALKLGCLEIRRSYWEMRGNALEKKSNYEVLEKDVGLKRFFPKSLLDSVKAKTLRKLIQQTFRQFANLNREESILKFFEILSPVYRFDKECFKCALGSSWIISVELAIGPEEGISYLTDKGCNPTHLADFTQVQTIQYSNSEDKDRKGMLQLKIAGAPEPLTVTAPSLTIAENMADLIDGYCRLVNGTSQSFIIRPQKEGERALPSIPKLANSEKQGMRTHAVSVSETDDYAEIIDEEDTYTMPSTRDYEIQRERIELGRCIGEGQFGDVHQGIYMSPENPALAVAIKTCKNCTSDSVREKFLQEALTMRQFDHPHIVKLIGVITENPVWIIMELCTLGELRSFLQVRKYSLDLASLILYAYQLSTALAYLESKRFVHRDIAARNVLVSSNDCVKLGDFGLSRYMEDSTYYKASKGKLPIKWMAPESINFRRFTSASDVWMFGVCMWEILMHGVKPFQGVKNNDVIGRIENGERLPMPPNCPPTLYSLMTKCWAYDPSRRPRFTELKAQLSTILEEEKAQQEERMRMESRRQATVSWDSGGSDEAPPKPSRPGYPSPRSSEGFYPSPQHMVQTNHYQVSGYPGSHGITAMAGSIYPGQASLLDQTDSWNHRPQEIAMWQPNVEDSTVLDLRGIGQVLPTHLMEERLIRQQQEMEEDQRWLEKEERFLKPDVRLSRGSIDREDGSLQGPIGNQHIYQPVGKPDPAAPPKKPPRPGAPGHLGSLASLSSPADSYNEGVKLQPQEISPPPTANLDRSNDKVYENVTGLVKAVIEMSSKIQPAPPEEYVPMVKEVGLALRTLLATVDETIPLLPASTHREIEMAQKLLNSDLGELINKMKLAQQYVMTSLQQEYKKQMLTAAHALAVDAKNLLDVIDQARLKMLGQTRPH
Sequence of Follistatin (Homo sapiens) (P19883 whole entry, looked up): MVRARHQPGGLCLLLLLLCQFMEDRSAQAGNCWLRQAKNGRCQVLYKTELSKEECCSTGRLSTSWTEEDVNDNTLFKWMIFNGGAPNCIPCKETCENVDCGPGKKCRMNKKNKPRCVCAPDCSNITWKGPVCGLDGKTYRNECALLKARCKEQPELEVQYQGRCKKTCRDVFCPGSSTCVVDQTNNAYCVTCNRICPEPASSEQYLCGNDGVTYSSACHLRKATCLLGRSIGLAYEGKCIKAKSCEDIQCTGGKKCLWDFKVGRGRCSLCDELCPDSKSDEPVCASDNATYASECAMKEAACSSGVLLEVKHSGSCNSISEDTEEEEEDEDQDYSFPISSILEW
Sequence of Albumin (Bos taurus) (P02769 whole entry, looked up): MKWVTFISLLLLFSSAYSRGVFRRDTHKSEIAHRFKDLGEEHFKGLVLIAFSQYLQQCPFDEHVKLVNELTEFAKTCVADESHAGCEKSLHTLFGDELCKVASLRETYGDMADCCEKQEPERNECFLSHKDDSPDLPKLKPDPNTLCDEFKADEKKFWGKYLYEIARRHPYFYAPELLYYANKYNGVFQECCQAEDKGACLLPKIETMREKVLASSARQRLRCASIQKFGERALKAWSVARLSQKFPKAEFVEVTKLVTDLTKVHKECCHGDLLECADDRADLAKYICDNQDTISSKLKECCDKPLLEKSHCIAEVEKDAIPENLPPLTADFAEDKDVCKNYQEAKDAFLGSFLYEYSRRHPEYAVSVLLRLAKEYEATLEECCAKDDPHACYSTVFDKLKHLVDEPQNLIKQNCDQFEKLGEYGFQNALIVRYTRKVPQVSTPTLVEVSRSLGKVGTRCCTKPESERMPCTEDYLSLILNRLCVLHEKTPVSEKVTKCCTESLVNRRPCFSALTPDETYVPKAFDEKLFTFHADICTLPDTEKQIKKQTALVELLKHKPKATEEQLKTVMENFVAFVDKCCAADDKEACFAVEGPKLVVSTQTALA
Sequence of Fibroblast growth factor 2 (Homo sapiens) (P09038 whole entry, looked up): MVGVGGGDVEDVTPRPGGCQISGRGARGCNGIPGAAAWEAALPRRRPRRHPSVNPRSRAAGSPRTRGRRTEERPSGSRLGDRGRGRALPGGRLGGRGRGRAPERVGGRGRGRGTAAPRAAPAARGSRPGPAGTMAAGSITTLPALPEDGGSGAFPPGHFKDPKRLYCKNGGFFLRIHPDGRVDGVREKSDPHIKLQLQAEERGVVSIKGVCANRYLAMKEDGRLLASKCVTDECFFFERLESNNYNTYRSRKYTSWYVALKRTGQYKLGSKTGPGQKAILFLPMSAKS
Sequence of Concanavalin-A (Canavalia ensiformis) (P02866 whole entry, looked up): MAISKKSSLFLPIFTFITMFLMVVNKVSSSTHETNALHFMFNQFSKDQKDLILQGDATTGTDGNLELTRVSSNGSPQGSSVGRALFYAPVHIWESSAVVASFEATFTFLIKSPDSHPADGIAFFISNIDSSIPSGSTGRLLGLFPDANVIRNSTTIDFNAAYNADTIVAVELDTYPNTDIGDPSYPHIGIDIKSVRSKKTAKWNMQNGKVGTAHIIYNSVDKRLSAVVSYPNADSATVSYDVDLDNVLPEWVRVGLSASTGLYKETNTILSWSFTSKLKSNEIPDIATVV
Sequence of Luciferin 4-monooxygenase (Photinus pyralis) (P08659 whole entry, looked up): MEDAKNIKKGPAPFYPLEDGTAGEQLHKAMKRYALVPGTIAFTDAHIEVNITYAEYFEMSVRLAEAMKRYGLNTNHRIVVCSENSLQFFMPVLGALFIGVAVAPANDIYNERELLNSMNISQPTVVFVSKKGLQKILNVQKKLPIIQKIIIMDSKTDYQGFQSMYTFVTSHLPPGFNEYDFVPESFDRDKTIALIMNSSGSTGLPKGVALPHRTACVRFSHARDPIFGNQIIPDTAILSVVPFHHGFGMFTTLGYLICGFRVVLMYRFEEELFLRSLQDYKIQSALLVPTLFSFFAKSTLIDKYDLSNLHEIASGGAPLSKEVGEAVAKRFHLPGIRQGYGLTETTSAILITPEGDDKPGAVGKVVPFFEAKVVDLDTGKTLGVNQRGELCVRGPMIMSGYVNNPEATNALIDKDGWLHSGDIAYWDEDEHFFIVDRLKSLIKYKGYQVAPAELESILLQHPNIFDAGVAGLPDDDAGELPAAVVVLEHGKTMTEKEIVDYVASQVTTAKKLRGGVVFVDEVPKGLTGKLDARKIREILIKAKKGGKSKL

With `C[C@@H]1CC[C@H]2C(=O)N3[C@@H](CC[C@@H](C)[C@@H]3c3cccc(N4CCOCC4)c3)C(=O)N2[C@H]1c1cccc(N2CCOCC2)c1`, the composite z-score with Albumin (Bos taurus) is 0.0915; in assay [2], -0.344; in assay [3], -0.217; in [4], 0.477; in assay [5], 0.8; in assay [6], 0.581. Further, the composite z-score in the assay on Sam68 (KHDRBS1) worked out at 0.594; in assay [7] it was 0.902; in assay [8], 1.04; in [9], 0.181; in assay [10], 0.978; in [11], 0.0379. Moreover, the composite z-score in [12] was found to be 0.815; in [13] it was 1.16; in assay [14], 1.16; with Lefty1, 1.47; in assay [16], 0.964. Also, the composite Z-score in assay [1] is -0.354 (inactive). Moreover, the z-score in [15] is 1.05; in [17], -1.23 (inactive).
For the compound `C=C[C@H](OC)[C@@H](OC(=O)Nc1ccc(SC)cc1)c1ccc(OC)c(O)c1`, the composite z-score with Albumin (Bos taurus) was -1.37; in assay [2] it was -0.403; in [3], -0.183; in assay [4], 0.1; in assay [5] it was 0.677; in assay [6], -0.245. In addition, the composite z-score in the assay with Sam68 (KHDRBS1) is 0.347; in assay [7], -0.998; in assay [8] it was -0.473; in assay [9], -0.548; in assay [10], -0.19; in assay [11], -0.0802. For the same compound, the composite z-score was -0.666 in [12]; -0.466 in [13]; -0.896 in assay [14]; -0.541 in the assay on Lefty1; -1.51 in assay [16]. Further, the composite Z-score in [1] is 0.157 (inactive). The values for the z-score in assay [15] and in assay [17] were 0.52 and -2.18 (inactive), respectively.
Take `CCCC=C(CCC)[C@@H](NC(=O)c1ccc(C(F)(F)F)cc1)c1ccccc1`: the composite z-score in the assay with Albumin (Bos taurus) was -0.0332; in [2], 0.191; in assay [3], -0.0007; in assay [4], 0.104; in assay [5], 1.29; in assay [6], -0.805. Moreover, the composite z-score in the assay on Sam68 (KHDRBS1) was 0.989; in assay [7], -0.815; in [8], 0.483; in assay [9], 0.81; in assay [10] it was 0.788; in assay [11], 0.0363. Also, the composite z-score in [12] is 0.0538; in assay [13], 0.0643; in [14], -0.764; in the assay on Lefty1, 0.0969; in assay [16], 0.352. Moreover, the composite Z-score in assay [1] was 0.0895 (inactive). In addition, the z-score in assay [15] was -2.54; in assay [17], 1.2 (inactive).
Turning to `CCc1cccc(NC(=O)O[C@H]2[C@H](OC(=O)Nc3ccccc3)[C@@H](OC(=O)Nc3ccccc3)[C@@H](OC)O[C@@H]2CO)c1`, the composite z-score is 0.819 with Albumin (Bos taurus); 0.163 in assay [2]; -0.0527 in [3]; 0.806 in assay [4]; 2.69 in assay [5]; 0.421 in assay [6]. The composite z-score with Sam68 (KHDRBS1) is 1.29; in assay [7], -0.061; in assay [8], 1.14; in [9], 0.51; in [10] it was 1.29; in [11], 0.497. Moreover, the composite z-score in assay [12] stood at 0.978; in assay [13], 1.4; in [14] it was 0.786; in the assay on Lefty1, 0.937; in assay [16], 0.966. Also, in [1], the composite Z-score was -0.477 (inactive). Also, the z-score is -1.47 in assay [15] and 0.846 (inactive) in assay [17].
Turning to `CO[C@@H]1COC(=O)[C@@H]2CCCN2C(=O)CC=C[C@@H](C)[C@H](OC)COC(=O)[C@@H]2CCCN2C(=O)CC=C[C@H]1C`, the composite z-score is -1.36 with Albumin (Bos taurus); -0.0699 in assay [2]; -0.141 in [3]; -0.439 in assay [4]; -0.422 in assay [5]; 0.169 in assay [6]. For the same compound, the composite z-score in the assay on Sam68 (KHDRBS1) was -0.149; in assay [7], 1.36; in [8], -0.512; in assay [9], -0.775; in assay [10], -1.7; in assay [11], -0.191. Also, the composite z-score in assay [12] was -1.15; in [13] it was 1.34; in assay [14], 1.58; in the assay on Lefty1, 1.31; in [16] it was -0.949. Moreover, in assay [1], the composite Z-score is -0.286 (inactive). The z-score in [15] is 1.01; in assay [17] it was -1.44 (inactive).
